Results filed as inconclusive are left out. A structure can be active in one record and inactive in another. Calls of active or inactive are those of the source. The calls were made as follows, unless noted: active = hit-call score of the fitted dose curve at least 0.9, where 1 is the maximum; inconclusive = response in the unintended direction; inactive = score below 0.9.
What was measured:
[1] = target: Bile acid receptor (Homo sapiens) (UniProt Q96RI1); experiment: ATG_FXR_TRANS: Attagene TRANS-FACTORIAL HepG2 Assay for Farnesoid X Receptor (FXR) (AID 2282979); conditions: HepG2 Attagene TRANS FXR-GAL4 reporter transcription;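 also: hits raise reporter mRNA above DMSO so AC50 marks FXR activation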
Chain of Bile acid receptor (Homo sapiens) (Q96RI1 whole entry, looked up, the tested form may be a part): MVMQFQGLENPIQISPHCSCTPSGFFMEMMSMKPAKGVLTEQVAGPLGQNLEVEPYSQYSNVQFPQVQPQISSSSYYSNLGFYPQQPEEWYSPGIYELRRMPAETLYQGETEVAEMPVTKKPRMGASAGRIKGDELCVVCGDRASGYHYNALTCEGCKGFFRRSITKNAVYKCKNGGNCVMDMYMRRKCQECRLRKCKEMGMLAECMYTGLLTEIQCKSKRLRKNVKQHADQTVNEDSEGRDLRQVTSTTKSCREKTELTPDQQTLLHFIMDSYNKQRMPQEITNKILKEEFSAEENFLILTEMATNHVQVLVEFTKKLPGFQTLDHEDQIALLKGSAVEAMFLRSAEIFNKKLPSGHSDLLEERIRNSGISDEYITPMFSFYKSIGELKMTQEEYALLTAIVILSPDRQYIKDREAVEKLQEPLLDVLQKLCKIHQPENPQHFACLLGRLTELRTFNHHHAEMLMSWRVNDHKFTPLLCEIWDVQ
Outline: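 Reporter transcripts from transfected HepG2 cells were measured 24 h after dosing, using RT-PCR with capillary electrophoresis of 6-FAM-labelled fragments. The read-out reflects activity of exogenous FXR-Gal4 chimera on GAL4-UAS units, with induction relative to DMSO.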

[2] = target: Oxysterols receptor LXR-beta (Homo sapiens) (UniProt P55055); experiment: ATG_LXRb_TRANS: Attagene TRANS-FACTORIAL HepG2 Assay for human Liver X Receptor beta (LXRb) (AID 2282981); conditions: HepG2 Attagene TRANS GAL4-LXRb reporter, mRNA
Chain of Oxysterols receptor LXR-beta (Homo sapiens) (P55055 whole entry, looked up, the tested form may be a part): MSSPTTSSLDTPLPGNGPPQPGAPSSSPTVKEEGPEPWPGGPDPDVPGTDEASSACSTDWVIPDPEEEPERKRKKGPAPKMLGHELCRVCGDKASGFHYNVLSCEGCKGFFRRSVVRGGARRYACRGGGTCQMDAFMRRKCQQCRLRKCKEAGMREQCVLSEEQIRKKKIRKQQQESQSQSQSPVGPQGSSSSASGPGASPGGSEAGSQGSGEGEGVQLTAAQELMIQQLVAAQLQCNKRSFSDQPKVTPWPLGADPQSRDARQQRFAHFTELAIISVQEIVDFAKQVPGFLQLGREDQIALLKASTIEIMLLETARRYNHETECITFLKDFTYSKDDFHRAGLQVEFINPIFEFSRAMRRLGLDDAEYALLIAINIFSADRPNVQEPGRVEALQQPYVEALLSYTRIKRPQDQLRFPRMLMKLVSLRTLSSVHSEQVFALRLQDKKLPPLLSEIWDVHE
Outline: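 Multiplexed reporter assay, HepG2, 24 h dosing. Fluorescence of labelled RT-PCR products after capillary electrophoresis gives transcript level; positive fitting direction relative to DMSO.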

[3] = target: Hepatocyte nuclear factor 4-alpha (Homo sapiens) (UniProt P41235); experiment: ATG_HNF4a_TRANS: Attagene TRANS-FACTORIAL HepG2 Assay for human Hepatocyte Nuclear Factor 4 alpha (HNF4a) (AID 2282982); conditions: HepG2 HNF4a transactivation reporter, mRNA readout
Chain of Hepatocyte nuclear factor 4-alpha (Homo sapiens) (P41235 whole entry, looked up, the tested form may be a part): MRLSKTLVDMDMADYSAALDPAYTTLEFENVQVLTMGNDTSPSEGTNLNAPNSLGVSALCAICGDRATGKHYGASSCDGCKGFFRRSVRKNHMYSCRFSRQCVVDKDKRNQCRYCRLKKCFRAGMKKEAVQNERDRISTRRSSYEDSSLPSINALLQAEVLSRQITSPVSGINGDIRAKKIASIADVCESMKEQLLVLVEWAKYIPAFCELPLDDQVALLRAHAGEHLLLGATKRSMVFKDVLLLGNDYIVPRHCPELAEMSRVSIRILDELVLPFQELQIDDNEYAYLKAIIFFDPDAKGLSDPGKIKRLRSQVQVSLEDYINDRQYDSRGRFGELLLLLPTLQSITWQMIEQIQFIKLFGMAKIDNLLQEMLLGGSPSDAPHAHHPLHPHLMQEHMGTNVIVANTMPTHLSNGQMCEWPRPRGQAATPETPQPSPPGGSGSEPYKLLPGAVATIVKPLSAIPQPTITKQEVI
Outline: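 Endpoint reflects transcriptional activation of a GAL4-UAS reporter by an HNF4a-GAL4 chimera in transfected HepG2 cells, 24 h post-dosing. Fluorescence from RT-PCR products separated by capillary electrophoresis; DMSO baseline.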

[4] = ATG_M_06_TRANS: Attagene TRANS-FACTORIAL HepG2 Assay for M06 Transcription Factor (Internal Marker) (AID 2282983); conditions: HepG2 Attagene TRANS M06 internal marker reporter
Outline: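 Background-control reporter readout: after 24 h chemical exposure of transiently transfected HepG2 (GAL4-UAS reporter units), mRNA quantified by RT-PCR with fluorescent labeling and capillary electrophoresis. Gain-of-signal fitting against DMSO baseline.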

[5] = ATG_M_32_TRANS: Attagene TRANS-FACTORIAL HepG2 Assay for M32 Transcription Factor (Internal Marker) (AID 2282984); conditions: HepG2 Attagene TRANS M32 internal marker reporter;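 also: transcript level of a background control reporter unit measured by RT-PCR and capillary electrophoresis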
Outline: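 Internal-marker readout from a multiplexed transcription reporter panel. HepG2 cells were transfected with GAL4-UAS reporter units, treated 24 hours, and reporter transcript levels determined by fluorescence after RT-PCR and capillary separation.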

[6] = target: Nuclear receptor subfamily 4 group A member 2 (Homo sapiens) (UniProt P43354); experiment: ATG_NURR1_TRANS: Attagene TRANS-FACTORIAL HepG2 Assay for human Nuclear Receptor Related Protein 1 (NURR1) (AID 2282985); conditions: HepG2 Attagene TRANS reporter, mRNA readout
Chain of Nuclear receptor subfamily 4 group A member 2 (Homo sapiens) (P43354 whole entry, looked up): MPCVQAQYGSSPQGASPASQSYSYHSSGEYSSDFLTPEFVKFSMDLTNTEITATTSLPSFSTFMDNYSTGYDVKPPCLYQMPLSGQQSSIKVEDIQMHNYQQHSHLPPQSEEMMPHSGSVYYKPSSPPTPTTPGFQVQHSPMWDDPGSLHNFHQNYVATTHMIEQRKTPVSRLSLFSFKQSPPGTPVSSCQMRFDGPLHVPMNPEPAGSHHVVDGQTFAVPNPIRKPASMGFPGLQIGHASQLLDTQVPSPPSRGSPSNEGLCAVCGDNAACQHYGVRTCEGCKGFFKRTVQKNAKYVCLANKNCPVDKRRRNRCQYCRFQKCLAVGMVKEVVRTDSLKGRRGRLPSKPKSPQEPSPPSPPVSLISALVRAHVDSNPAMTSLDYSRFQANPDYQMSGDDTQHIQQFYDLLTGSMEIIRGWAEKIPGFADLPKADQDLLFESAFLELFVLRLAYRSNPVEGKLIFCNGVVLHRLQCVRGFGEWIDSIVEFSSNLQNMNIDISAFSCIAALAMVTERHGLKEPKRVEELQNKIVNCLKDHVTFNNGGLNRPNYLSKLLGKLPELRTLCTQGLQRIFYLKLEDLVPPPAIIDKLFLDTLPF
Outline: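 Endpoint: reporter mRNA increase relative to DMSO. HepG2 cells transfected with reporter units, treated 24 h; RNA processed by RT-PCR, labelling, HpaI digestion and capillary electrophoresis.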

[7] = target: Transcriptional activator Myb (Homo sapiens) (UniProt P10242); experiment: ATG_Myb_CIS: Attagene CIS-FACTORIAL HepG2 Assay for human Myeloblastosis (Myb) Proto-Oncogene Transcription Factor (AID 2282986; active = hit-call score of the fitted dose curve at least 0.9, where 1 is the maximum; inactive = score below 0.9); conditions: HepG2 Attagene CIS-FACTORIAL Myb reporter transcription; actives raise or lower the signal
Chain of Transcriptional activator Myb (Homo sapiens) (P10242 whole entry, looked up): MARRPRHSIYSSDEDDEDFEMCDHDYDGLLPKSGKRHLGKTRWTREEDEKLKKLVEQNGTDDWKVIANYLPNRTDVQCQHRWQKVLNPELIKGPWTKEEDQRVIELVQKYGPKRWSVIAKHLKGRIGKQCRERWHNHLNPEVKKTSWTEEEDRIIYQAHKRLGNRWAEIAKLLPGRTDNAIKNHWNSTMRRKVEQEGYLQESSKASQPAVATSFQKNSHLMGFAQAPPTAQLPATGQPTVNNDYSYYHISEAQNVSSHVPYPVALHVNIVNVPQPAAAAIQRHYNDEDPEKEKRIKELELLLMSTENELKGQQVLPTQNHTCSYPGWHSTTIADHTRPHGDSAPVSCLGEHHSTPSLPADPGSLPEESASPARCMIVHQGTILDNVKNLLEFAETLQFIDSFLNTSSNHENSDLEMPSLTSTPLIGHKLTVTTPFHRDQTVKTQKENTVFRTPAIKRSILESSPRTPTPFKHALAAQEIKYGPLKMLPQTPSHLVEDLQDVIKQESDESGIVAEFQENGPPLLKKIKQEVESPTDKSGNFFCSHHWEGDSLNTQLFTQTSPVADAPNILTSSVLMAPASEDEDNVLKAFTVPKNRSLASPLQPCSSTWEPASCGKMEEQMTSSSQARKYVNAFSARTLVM
Outline: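 In this HepG2 transient-transfection format, cis-regulated reporter mRNA is quantified 24 h post-dosing by RT-PCR with capillary electrophoresis, fitted bidirectionally to DMSO baseline.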

[8] = target: Nuclear respiratory factor 1 (Homo sapiens) (UniProt Q16656); experiment: ATG_NRF1_CIS: Attagene CIS-FACTORIAL HepG2 Assay for human Nuclear Respiratory Factor 1 (NRF1) Orphan Gene (AID 2282987; active = hit-call score of the fitted dose curve at least 0.9, where 1 is the maximum; inactive = score below 0.9); conditions: HepG2 NRF1 cis-element reporter, Attagene multiplex; actives raise or lower the signal
Chain of Nuclear respiratory factor 1 (Homo sapiens) (Q16656 whole entry, looked up): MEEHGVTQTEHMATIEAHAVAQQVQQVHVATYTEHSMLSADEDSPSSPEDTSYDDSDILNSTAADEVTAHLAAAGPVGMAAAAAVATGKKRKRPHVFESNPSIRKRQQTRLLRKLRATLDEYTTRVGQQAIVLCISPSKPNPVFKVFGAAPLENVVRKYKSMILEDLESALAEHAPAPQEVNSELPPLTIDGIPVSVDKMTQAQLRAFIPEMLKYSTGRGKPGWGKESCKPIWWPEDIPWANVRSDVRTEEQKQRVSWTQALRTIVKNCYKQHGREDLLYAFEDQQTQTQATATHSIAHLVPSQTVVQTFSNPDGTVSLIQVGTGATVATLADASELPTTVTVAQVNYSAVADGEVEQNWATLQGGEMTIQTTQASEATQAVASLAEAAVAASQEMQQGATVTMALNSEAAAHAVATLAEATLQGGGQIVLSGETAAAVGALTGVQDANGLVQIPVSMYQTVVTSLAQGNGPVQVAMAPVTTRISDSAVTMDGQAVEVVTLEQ
Outline: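 Using DMSO as baseline, gain- or loss-of-signal was fitted for reporter mRNA levels in HepG2 cells transiently transfected with cis-regulated reporter units. Samples were taken 24 h after dosing and read by RT-PCR with capillary electrophoresis.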

[9] = ATG_NFI_CIS: Attagene CIS-FACTORIAL HepG2 Assay for human Nuclear Factor I (NFI) (AID 2282989; active = hit-call score of the fitted dose curve at least 0.9, where 1 is the maximum; inactive = score below 0.9); conditions: HepG2 cis-regulatory reporter, NFI response element transcription; actives raise or lower the signal
Outline: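 After transient transfection of HepG2 with cis-promoter reporter constructs and 24 h dosing, RNA is reverse-transcribed, amplified, 6-FAM end-labelled and HpaI-digested before capillary analysis. Bidirectional curve fitting against DMSO.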

[10] = target: Oxysterols receptor LXR-alpha (Homo sapiens) (UniProt Q13133); experiment: ATG_LXRa_TRANS: Attagene TRANS-FACTORIAL HepG2 Assay for human Liver X Receptor alpha (LXRa) (AID 2282980); conditions: HepG2 Attagene TRANS reporter, LXRa transactivation
Chain of Oxysterols receptor LXR-alpha (Homo sapiens) (Q13133 whole entry, looked up, the tested form may be a part): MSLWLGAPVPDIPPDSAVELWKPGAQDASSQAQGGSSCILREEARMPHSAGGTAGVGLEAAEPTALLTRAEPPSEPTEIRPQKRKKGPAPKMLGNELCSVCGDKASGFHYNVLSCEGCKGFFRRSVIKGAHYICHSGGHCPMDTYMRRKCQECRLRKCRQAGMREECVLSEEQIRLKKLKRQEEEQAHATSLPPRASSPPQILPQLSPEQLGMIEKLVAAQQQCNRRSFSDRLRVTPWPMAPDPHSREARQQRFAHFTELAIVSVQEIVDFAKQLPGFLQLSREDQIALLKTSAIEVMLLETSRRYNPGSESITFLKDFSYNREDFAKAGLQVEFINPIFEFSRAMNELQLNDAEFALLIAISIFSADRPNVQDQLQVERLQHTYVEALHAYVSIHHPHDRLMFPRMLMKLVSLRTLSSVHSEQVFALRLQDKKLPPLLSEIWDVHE
Outline: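 Chemical-induced reporter mRNA measured by RT-PCR with fluorescent labelling and capillary electrophoresis after 24 h dosing of transiently transfected HepG2 cells expressing exogenous NR-Gal4 chimeras; increases scored against DMSO baseline.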

| Structure (SMILES) | outcome [1] | outcome [2] | outcome [3] | outcome [4] | outcome [5] | outcome [6] | outcome [7] | outcome [8] | outcome [9] | outcome [10] | AC50 [7] | AC50 [9] | AC50 [3] | AC50 [8] | AC50 [6] | AC50 [1] |
| --- | --- | --- | --- | --- | --- | --- | --- | --- | --- | --- | --- | --- | --- | --- | --- | --- |
| C=CCOC(N)=O | inactive | inactive | inactive | inactive | inactive | inactive | inactive | inactive | inactive |  |  |  |  |  |  |  |
| C=CCOC(F)(C(F)(F)F)C(F)(F)F | inactive |  | inactive | inactive |  | inactive | inactive | inactive | inactive | inactive |  |  |  |  |  |  |
| CCOCn1c(-c2ccc(Cl)cc2)c(C#N)c(Br)c1C(F)(F)F | inactive | inactive | inactive | inactive | inactive | inactive |  | inactive |  | inactive | 78.8 µM (active) | 48.7 µM (active) |  |  |  |  |
| Cc1ccc(CCl)cc1 | inactive | inactive | inactive | inactive | inactive |  | inactive | inactive | inactive |  |  |  |  |  |  |  |
| C=C(C)[C@@H]1CC=C(C=O)CC1 | inactive | inactive |  | inactive |  | inactive | inactive | inactive |  | inactive |  |  |  |  |  |  |
| Cc1ccc2nc3sc(=O)sc3nc2c1 | inactive | inactive |  | inactive | inactive | inactive |  |  |  | inactive | 25 µM (active) |  | 6.47 µM (active) | 12.2 µM (active) |  |  |
| COC(=O)c1cc(Oc2ccc(Cl)cc2Cl)ccc1[N+](=O)[O-] | inactive | inactive | inactive | inactive | inactive |  | inactive | inactive | inactive | inactive |  |  |  |  | 32.3 µM (active) |  |
| OC(Cc1ccccc1Cl)(Cn1[nH]cnc1=S)C1(Cl)CC1 (centres undefined) | inactive |  |  |  |  | inactive | inactive | inactive |  | inactive |  |  |  |  |  |  |
| C=CC(=O)[O][Sn]([CH2]CCC)([CH2]CCC)[CH2]CCC | inactive | inactive | inactive |  | inactive |  | inactive | inactive |  | inactive |  | 0.179 µM (active) |  |  | 0.00109 µM (active) |  |
| COc1nn(C(=O)NS(=O)(=O)c2ccccc2OC(F)(F)F)c(=O)n1C | inactive |  | inactive | inactive | inactive |  | inactive | inactive | inactive | inactive |  |  |  |  |  |  |
| CCOC(=O)OC1=C(c2cc(C)ccc2C)C(=O)NC12CCC(OC)CC2 (centres undefined) | inactive | inactive | inactive | inactive | inactive | inactive | inactive | inactive | inactive | inactive |  |  |  |  |  |  |
| O=[N+]([O-])c1ccc(Nc2ccccc2)cc1 | inactive | inactive | inactive | inactive |  | inactive | inactive | inactive | inactive |  |  |  |  |  |  |  |
| CCOC(=O)C(SP(=S)(OC)OC)c1ccccc1 (centres undefined) |  | inactive |  |  | inactive | inactive | inactive | inactive | inactive | inactive |  |  |  |  |  | 30.7 µM (active) |
| COP(=S)(OC)Oc1cc(Cl)c(I)cc1Cl | inactive | inactive | inactive | inactive | inactive | inactive |  |  |  | inactive | 49.5 µM (active) |  |  | 55.6 µM (active) |  |  |
| CN(C)CCN(C)C | inactive | inactive | inactive |  | inactive | inactive | inactive | inactive | inactive | inactive |  |  |  |  |  |  |
| COC(=O)Nc1cccc(OC(=O)Nc2cccc(C)c2)c1 | inactive |  |  | inactive |  |  | inactive | inactive | inactive | inactive |  |  |  |  |  |  |
| CCCCOC(C)=O | inactive | inactive | inactive | inactive | inactive |  | inactive |  | inactive | inactive | 100 µM (active) |  |  |  |  |  |
| CCCCCCCCCCCCN(C)C | inactive | inactive |  | inactive |  |  | inactive |  |  | inactive |  | 57.2 µM (active) |  | 54.2 µM (active) |  |  |
| c1csc(-c2ccc(-c3cccs3)s2)c1 | inactive | inactive | inactive |  | inactive |  | inactive | inactive | inactive | inactive |  |  |  |  | 3.59 µM (active) |  |
| O=NN1CCCCCC1 | inactive | inactive | inactive | inactive | inactive | inactive | inactive | inactive | inactive |  |  |  |  |  |  |  |
| Cc1ccccc1OP(=O)(Oc1ccccc1)Oc1ccccc1 | inactive |  |  |  | inactive |  | inactive |  | inactive | inactive |  |  |  |  | 25.2 µM (active) |  |
| CC(F)(F)CC(F)(F)F | inactive |  | inactive | inactive | inactive |  | inactive | inactive | inactive | inactive |  |  |  |  |  |  |
| CC(C)=CC1C(C(=O)OCc2cccc(Oc3ccccc3)c2)C1(C)C (centres undefined) | inactive |  |  |  | inactive |  | inactive | inactive | inactive | inactive |  |  |  |  |  |  |
| CC(C)(C)c1cc([N+](=O)[O-])cc(C(C)(C)C)c1O | inactive |  | inactive |  |  |  | inactive |  | inactive | inactive |  |  |  |  | 12.4 µM (active) |  |
| CCN(N=O)C(N)=O | inactive |  | inactive |  | inactive |  | inactive | inactive | inactive | inactive |  |  |  |  |  |  |
| CN(C)c1ccc(N=O)cc1 | inactive | inactive | inactive | inactive | inactive | inactive | inactive | inactive | inactive | inactive |  |  |  |  |  |  |
| CCOC(=O)Cc1ccccc1 | inactive | inactive |  | inactive | inactive | inactive | inactive | inactive | inactive | inactive |  |  |  |  |  |  |

Reference: PubChem BioAssay (EPA / NIEHS)
